The nature of assay [1]: antimalarial activity against Dd2 strain (AID 2302;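 active means growth inhibition above 50% at the single 2 µM test dose, taken to imply half-maximal potency below 2 µM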;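 further: 0% = DMSO untreated growth and 100% = chloroquine plus artemisinin killed control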). The conditions noted are these: P. falciparum Dd2 in RBCs, LDH growth readout, 72 h; at 2 µM; stronger effect = higher value.
Assay [2] in a line: human hepatoma cell viability loss – ATP luminescence, cytotoxicity control for P. falciparum antimalarial project, primary screen (AID 2303;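 active means inhibition above 50%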;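 further: 0% = DMSO wells and 100% = digitonin-killed cells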). The conditions noted are these: HepG2 viability, 24-48 h, at 10 µM, stronger effect = higher value.
Assay [3] concerns the target L-lactate dehydrogenase (Plasmodium falciparum (isolate CDC / Honduras)) (UniProt Q27743). Nature of the assay: PfLDH activity inhibition – cell lysate, 3D7 strain, counter-screen for P. falciparum growth inhibition project (AID 2304).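 Further: 0% = vehicle and 100% = reference inhibitor.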 The conditions noted are these: P. falciparum 3D7 crude extract, LDH APAD/NBT absorbance; at 2 µM; stronger effect = higher value.
Assay [4] is described as follows: inhibition of 3D7 malaria parasite growth – strain 3D7 (AID 2306).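 Further: 0% = DMSO wells and 100% = chloroquine plus artemisinin control wells.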 The note with it: P. falciparum 3D7 erythrocytic growth, LDH absorbance, 72 h; at 2 µM; stronger effect = higher value.
For assay [5], the target named is Calcium-dependent protein kinase 1 (Plasmodium falciparum (isolate 3D7)) (UniProt P62344). Nature of the assay: PfCDPK1 kinase inhibitors, biochemical, TCAMS library (AID 1159585; cut-off not given, nearly all actives have IC50 up to about 0.98 µM;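 further: inhibitors leave more ATP so luminescence rises with inhibition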). The note with it: recombinant PfCDPK1, Kinase-Glo ATP depletion luminescence. In general terms: Kinase-Glo measures the ATP left after a reaction by luminescence.
For assay [6], the target named is Plasmodium falciparum protein kinase 6 (PK6, PF3D7_1337100) (UniProt Q8IDW1). Nature of the assay: PfPK6 kinase inhibitors, biochemical, TCAMS library (AID 1159586). The conditions noted are these: recombinant PfPK6, Kinase-Glo ATP depletion luminescence.
Assay [7] addresses Protein kinase 7 (PK7), Plasmodium falciparum 3D7 (PF3D7_0213400) (UniProt Q7YTF7). Nature of the assay: inhibition of Plasmodium PK7 catalytic activity – biochemical, TCAMS antimalarial set, Kinase-Glo luminescence (AID 1159587). The conditions noted are these: recombinant PfPK7, Kinase-Glo ATP depletion luminescence.
Assay [8] concerns the target Calcium-dependent protein kinase 4 (Plasmodium falciparum (isolate 3D7)) (UniProt Q8IBS5). Nature of the assay: PfCDPK4 kinase inhibitors, biochemical, TCAMS library (AID 1159588; cut-off not given, nearly all actives have IC50 up to about 0.91 µM). The note with it: recombinant PfCDPK4, Kinase-Glo ATP depletion luminescence.

The record followed here is PubChem BioAssay.

Each structure is given as a SMILES string. A number with no mark means an inactive call. For some of these results: Entries with a potency or affinity are not part of this list. Active and inactive are the calls of the source. Unless noted, how the calls were made is not given here.

Chain of Calcium-dependent protein kinase 1 (Plasmodium falciparum (isolate 3D7)) (P62344 whole entry, looked up): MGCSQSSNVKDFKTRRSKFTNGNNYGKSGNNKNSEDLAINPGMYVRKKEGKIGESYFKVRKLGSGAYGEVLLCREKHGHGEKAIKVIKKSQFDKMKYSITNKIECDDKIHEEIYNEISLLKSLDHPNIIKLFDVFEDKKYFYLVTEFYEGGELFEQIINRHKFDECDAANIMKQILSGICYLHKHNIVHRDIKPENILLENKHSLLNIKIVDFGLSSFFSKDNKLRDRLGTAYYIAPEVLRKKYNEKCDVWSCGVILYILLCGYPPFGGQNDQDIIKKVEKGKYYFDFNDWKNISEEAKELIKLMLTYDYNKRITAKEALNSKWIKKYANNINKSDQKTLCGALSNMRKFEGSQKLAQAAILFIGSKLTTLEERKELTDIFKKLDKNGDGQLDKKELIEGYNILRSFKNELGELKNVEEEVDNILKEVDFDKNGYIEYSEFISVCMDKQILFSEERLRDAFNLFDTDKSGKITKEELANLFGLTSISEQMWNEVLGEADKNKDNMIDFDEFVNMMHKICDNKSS
Chain of L-lactate dehydrogenase (Plasmodium falciparum (isolate CDC / Honduras)) (Q27743 whole entry, looked up): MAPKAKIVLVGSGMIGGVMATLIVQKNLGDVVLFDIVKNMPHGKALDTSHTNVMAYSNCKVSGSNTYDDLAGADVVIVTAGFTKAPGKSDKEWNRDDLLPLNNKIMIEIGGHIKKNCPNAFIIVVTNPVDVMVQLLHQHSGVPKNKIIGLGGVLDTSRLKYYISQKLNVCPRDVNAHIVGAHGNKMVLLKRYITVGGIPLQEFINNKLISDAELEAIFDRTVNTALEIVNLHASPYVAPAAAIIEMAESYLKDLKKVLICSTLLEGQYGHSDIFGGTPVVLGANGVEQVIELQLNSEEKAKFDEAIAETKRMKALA
Chain of Plasmodium falciparum protein kinase 6 (PK6, PF3D7_1337100) (Q8IDW1 1-305): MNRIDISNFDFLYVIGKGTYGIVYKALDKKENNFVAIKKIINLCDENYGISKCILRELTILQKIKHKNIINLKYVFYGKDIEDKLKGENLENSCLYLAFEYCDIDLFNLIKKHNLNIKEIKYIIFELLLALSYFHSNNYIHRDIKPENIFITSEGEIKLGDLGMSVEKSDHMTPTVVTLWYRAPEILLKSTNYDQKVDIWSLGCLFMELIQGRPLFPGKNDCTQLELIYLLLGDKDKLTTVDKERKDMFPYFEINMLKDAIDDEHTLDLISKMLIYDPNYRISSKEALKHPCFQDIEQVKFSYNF
Chain of Calcium-dependent protein kinase 4 (Plasmodium falciparum (isolate 3D7)) (Q8IBS5 whole entry, looked up): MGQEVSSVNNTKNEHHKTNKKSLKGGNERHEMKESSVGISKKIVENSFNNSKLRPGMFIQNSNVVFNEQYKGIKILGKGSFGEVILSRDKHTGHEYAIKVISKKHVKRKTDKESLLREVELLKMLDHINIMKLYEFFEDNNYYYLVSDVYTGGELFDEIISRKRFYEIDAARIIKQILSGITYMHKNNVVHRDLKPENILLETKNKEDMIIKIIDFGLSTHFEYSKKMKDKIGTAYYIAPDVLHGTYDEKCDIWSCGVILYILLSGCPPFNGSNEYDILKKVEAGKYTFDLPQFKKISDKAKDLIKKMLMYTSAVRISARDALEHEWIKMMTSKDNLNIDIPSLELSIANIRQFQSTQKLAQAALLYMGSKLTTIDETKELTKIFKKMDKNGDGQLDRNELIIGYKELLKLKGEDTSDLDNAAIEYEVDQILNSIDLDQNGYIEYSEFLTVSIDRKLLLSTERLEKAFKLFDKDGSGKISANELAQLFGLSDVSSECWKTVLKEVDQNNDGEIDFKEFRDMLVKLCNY
Chain of Protein kinase 7 (PK7), Plasmodium falciparum 3D7 (PF3D7_0213400) (Q7YTF7 1-343): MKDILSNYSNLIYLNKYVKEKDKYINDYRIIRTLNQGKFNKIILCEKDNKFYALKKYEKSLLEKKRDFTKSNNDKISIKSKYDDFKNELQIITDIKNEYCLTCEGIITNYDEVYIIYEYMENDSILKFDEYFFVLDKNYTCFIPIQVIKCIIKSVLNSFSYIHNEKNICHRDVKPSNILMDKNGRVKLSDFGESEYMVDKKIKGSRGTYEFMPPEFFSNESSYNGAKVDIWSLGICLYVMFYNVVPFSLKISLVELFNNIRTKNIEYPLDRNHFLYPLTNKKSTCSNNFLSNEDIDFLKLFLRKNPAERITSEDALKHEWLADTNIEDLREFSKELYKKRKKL

As a reminder, the inhibition is the change of the read-out against control, counted positive when it falls. For `Fc1cccc(-c2ccc3c(c2)CC(NCc2c[nH]c4cnccc24)C3)c1` (stereo not given), the results for the growth inhibition in assay [1] and in assay [4] were 68% (active) and 100% (active), respectively. The inhibition in assay [2] was 24%; in assay [3], -1%. Moreover, the outcome in assay [5], in assay [6], in assay [7] and in assay [8] was inactive.

As to `CCOC(=O)Cn1ccc2c(NCc3ccccc3)nc(C)nc21`, the growth inhibition in assay [1] was 0%; in assay [4], 96% (active). Moreover, the inhibition in assay [2] is 64% (active); in assay [3], -1%. For the same molecule, the outcome in assay [5], in assay [6], in assay [7] and in assay [8] was inactive.

For `CC(=O)Nc1ncc(C(=O)Nc2ccc(-c3cccc(-c4nc5ccc(C(F)(F)F)cc5[nH]4)c3)cc2)s1`, the results for the growth inhibition in assay [1] and in assay [4] were 92% (active) and 101% (active), respectively. The inhibition is 79% (active) in assay [2] and 3% in assay [3]. Besides, the result in assay [5], in assay [6], in assay [7] and in assay [8] was inactive.

As to `COc1cccc(NC(=O)c2cc(C(=O)Nc3cccc(OC)c3)cc([N+](=O)[O-])c2)c1`, the growth inhibition in assay [1] is 61% (active); in assay [4], 99% (active). Also, the values for the inhibition in assay [2] and in assay [3] were 1% and -3%, respectively. In addition, the outcome in assay [5], in assay [6], in assay [7] and in assay [8] was inactive.

Turning to `CCOc1cc(CC)ccc1C1CCN(CCCCNC(=O)c2ccc(NC(=O)c3ccc(C#N)cc3)cc2)CC1`, the results for the growth inhibition in assay [1] and in assay [4] were 50% (active) and 91% (active), respectively. The inhibition in assay [2] was 55% (active); in assay [3], -1%. For the same molecule, the result in assay [5], in assay [6], in assay [7] and in assay [8] was inactive.

For the molecule `C=CC(=O)Nc1ccc(Cl)cc1C(O)c1ccccc1` (stereo not given), the growth inhibition in assay [1] is 5%; in assay [4] it was 100% (active). Also, the inhibition in assay [2] was -5%; in assay [3] it was 0%. Further, the result in assay [5], in assay [6], in assay [7] and in assay [8] was inactive.

As for `Cc1ccc2c(NN=Cc3cccc(Cl)c3)cc(C)nc2c1`, the growth inhibition in assay [1] is 52% (active); in assay [4], 96% (active). Further, the inhibition in assay [2] was 50% (active); in assay [3], -2%. Besides, the result in assay [5], in assay [6], in assay [7] and in assay [8] was inactive.

`CCN(CCCN1CCCCC1)c1cc(C)nc(Nc2ccc(C)cc2)n1`: the growth inhibition in assay [1] is 10%; in assay [4], 101% (active). Moreover, the inhibition in assay [2] is 17%; in assay [3], -1%. Also, the outcome in assay [5], in assay [6], in assay [7] and in assay [8] was inactive.

Consider `NC1=NC(c2ccccc2)N(c2ccccc2)C(N)=N1` (stereo not given), for which the values for the growth inhibition in assay [1] and in assay [4] were 85% (active) and 96% (active), respectively. In addition, the inhibition in assay [2] is 0%; in assay [3] it was 2%. Besides, the result in assay [5], in assay [6], in assay [7] and in assay [8] was inactive.

`CCOc1ccc2nc3cc(NC(=O)c4ccco4)ccc3c(N)c2c1`: the results for the growth inhibition in assay [1] and in assay [4] were 56% (active) and 101% (active), respectively. In addition, the inhibition in assay [2] was 36%; in assay [3] it was -1%. Also, the outcome in assay [5], in assay [6], in assay [7] and in assay [8] was inactive.

As to `CC(C)(Cc1ccc(Cl)cc1)NCCCCCCNCCc1ccc(O)c(O)c1`, the growth inhibition is -7% in assay [1] and 90% (active) in assay [4]. The inhibition is 45% in assay [2] and -8% in assay [3]. Besides, the result in assay [5], in assay [6], in assay [7] and in assay [8] was inactive.

Take `O=c1cc(NCCC2CC=CCN2Cc2ccc(Cl)c(Cl)c2)[nH]c2ccccc12` (stereo not given): the growth inhibition was 77% (active) in assay [1] and 94% (active) in assay [4]. Also, the inhibition is 7% in assay [2] and 4% in assay [3]. Besides, the outcome in assay [5], in assay [6], in assay [7] and in assay [8] was inactive.

With `CCCCCCSc1nnc(COc2cccc3ccccc23)n1-c1ccc(OC)cc1`, the values for the growth inhibition in assay [1] and in assay [4] were 100% (active) and 99% (active), respectively. In addition, the inhibition in assay [2] is 19%; in assay [3], 3%. Moreover, the result in assay [5], in assay [6], in assay [7] and in assay [8] was inactive.

In the case of `c1ccc(Oc2ccc(Nc3nc(NCCc4cnc[nH]4)nc(NC4CCCC4)n3)cc2)cc1`, the figures for the growth inhibition in assay [1] and in assay [4] were 23% and 97% (active), respectively. In addition, the inhibition in assay [2] was -5%; in assay [3] it was 6%. Besides, the outcome in assay [5], in assay [6], in assay [7] and in assay [8] was inactive.

As to `C=CCC(C)n1ncc2c3c(N)nc(N)nc3ccc21` (stereo not given), the values for the growth inhibition in assay [1] and in assay [4] were 95% (active) and 93% (active), respectively. The figures for the inhibition in assay [2] and in assay [3] were 66% (active) and -3%, respectively. The outcome in assay [5], in assay [6], in assay [7] and in assay [8] was inactive.

Take `CC(=O)Nc1ccc(C(=O)Nc2cccc(-c3ccc(-c4nc5ccccc5[nH]4)s3)c2)cn1`: the growth inhibition is 91% (active) in assay [1] and 101% (active) in assay [4]. Also, the values for the inhibition in assay [2] and in assay [3] were 9% and 2%, respectively. In addition, the result in assay [5], in assay [6], in assay [7] and in assay [8] was inactive.

With `NC(=O)C1CCN(Cc2cccc(-c3cccc(-c4nc5ccc(C(F)(F)F)cc5[nH]4)c3)c2)CC1`, the growth inhibition in assay [1] and in assay [4] was 100% (active) throughout. Also, the inhibition in assay [2] was 16%; in assay [3], 3%. For the same molecule, the result in assay [5], in assay [6], in assay [7] and in assay [8] was inactive.

`COc1c(O)cc2oc(-c3ccc(O)cc3)cc(=O)c2c1O`: the growth inhibition was 0% in assay [1] and 96% (active) in assay [4]. Moreover, the inhibition in assay [2] is 6%; in assay [3] it was -1%. Also, the result in assay [5], in assay [6], in assay [7] and in assay [8] was inactive.

`Cc1c(CC(=O)N(C)C2CCN(CCCCCNC(=O)/C=C/c3ccc(Cl)c(Cl)c3)CC2)sc2ccc(Cl)cc12`: the growth inhibition in assay [1] is 9%; in assay [4] it was 95% (active). Besides, the inhibition is 93% (active) in assay [2] and 3% in assay [3]. Also, the result in assay [5], in assay [6], in assay [7] and in assay [8] was inactive.

For the molecule `COc1ccc(Nc2ncc3c(-c4ccc(NC(=O)c5cccc(C(F)(F)F)c5)cc4)c[nH]c3n2)cc1OC`, the growth inhibition is 30% in assay [1] and 89% (active) in assay [4]. Besides, the inhibition in assay [2] is 26%; in assay [3], 4%. For the same molecule, the outcome in assay [5], in assay [6], in assay [7] and in assay [8] was inactive.
